Source: PubChem BioAssay (NCATS)
Where “and” joins values, the source holds several entries; their conditions need not be identical. Equal entries are not always repeated. Inconclusive results are not listed. Where a call stands in place of a potency, no number is given. The source holds several records for some structures; these can differ, active in one and inactive in another. Unmarked numbers belong to inactive results. Calls of active or inactive are those of the source. The call rests on the fitted dose curve; in most records, active means well fitted curve in the direction sought with a large enough effect; inconclusive means small, poorly fitted or top-dose-only effect, or another doubt; inactive means no such curve, though single readings can be large; an effect the other way counts as inactive or inconclusive.

Key:
Es-2 = assay: Primary qHTS to identify gynecologic anti-cancer compounds using libraries of approved drugs and bioactive compounds (AID 1345084); conditions: Gynecologic cancer cell panel viability, ATPlite luminescence, 48 h; series mostly up to 57.5 µM; further: nearly all actives have a fitted effect of over 55% in size
Procedure, shortened: (§1)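 Luminescence from the ATPlite ATP-monitoring reagent indicates viable cell number; lower signal means cytotoxicity. Cells received compound 16 h after seeding and were exposed for 48 h across five concentrations.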

HeLa = assay: as above; conditions: Gynecologic cancer cell panel viability, ATPlite luminescence, 48 h; series mostly up to 57.5 µM
Procedure, shortened: as §1

Hek293T = assay: as above; conditions: Gynecologic cancer cell panel viability, ATPlite luminescence, 48 h, control line for the selectivity index; series mostly up to 57.5 µM
Procedure, shortened: as §1

OV90 = assay: as above; conditions: Gynecologic cancer cell panel viability, ATPlite luminescence, 48 h; series mostly up to 57.5 µM
Procedure, shortened: as §1

PA-1 = assay: as above; conditions: Gynecologic cancer cell panel viability, ATPlite luminescence, 48 h; series mostly up to 57.5 µM
Procedure, shortened: as §1

SKOV3 = assay: as above; conditions: Gynecologic cancer cell panel viability, ATPlite luminescence, 48 h; series mostly up to 57.5 µM
Procedure, shortened: as §1

Tov-21-G = assay: as above; conditions: Gynecologic cancer cell panel viability, ATPlite luminescence, 48 h; series mostly up to 57.5 µM
Procedure, shortened: as §1

Tov112D = assay: as above; conditions: Gynecologic cancer cell panel viability, ATPlite luminescence, 48 h; series mostly up to 57.5 µM
Procedure, shortened: as §1

JEG-3 = assay: as above; conditions: Gynecologic cancer cell panel viability, ATPlite luminescence, 48 h; series mostly up to 57.5 µM
Procedure, shortened: as §1

[1] = Drug repurposing screens with cells derived from glioblastoma tumor samples (AID 1345199); conditions: GBM patient neurospheres viability, ATP luminescence, 48 h; further: nearly all actives have a fitted effect of over 40% in size
Procedure, shortened: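 Primary testing used CD133+ neurospheres from four GBM patients, seven concentrations, 48 h exposure and ATP-based viability; confirmation added three slower-growing patient lines.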

[2] = at 20 µM (top of the series), tumour line C
[3] = at 21.2 µM (top of the series), tumour line B
[4] = at 21.2 µM (top of the series), tumour line D
[5] = at 45.9 µM (top of the series), tumour line B
[6] = at 46.1 µM (top of the series), tumour line C
[7] = at 45.9 µM (top of the series), tumour line D
[8] = at 46 µM (top of the series), tumour line A
Potency means the concentration at half of the fitted maximal effect.

Structure (SMILES)	Potency (Es-2)	Potency (HeLa)	Potency (Hek293T)	Potency (OV90)	Potency (PA-1)	Potency (SKOV3)	Potency (Tov-21-G)	Potency (Tov112D)	Potency (JEG-3)	activity, negative = cell killing [1, 2]	activity, negative = cell killing [1, 3]	Potency ([1]; tumour line A)	activity, negative = cell killing [1, 4]	activity, negative = cell killing [1, 5]	activity, negative = cell killing [1, 6]	activity, negative = cell killing [1, 7]	activity, negative = cell killing [1, 8]	Potency ([1]; tumour line D)
C[C@H]1O[C@@H](O[C@H]2CC[C@@]3(C)[C@H](CC[C@@H]4[C@@H]3C[C@@H](O)[C@]3(C)[C@@H](C5=CC(=O)OC5)CC[C@]43O)C2)C[C@H](O)[C@@H]1O[C@H]1C[C@H](O)[C@H](O[C@H]2C[C@H](O)[C@H](O[C@@H]3O[C@H](CO)[C@@H](O)[C@H](O)[C@H]3O)[C@@H](C)O2)[C@@H](C)O1	447 nM (active)	355 nM (active)	355 nM (active)	1580 nM (active)	316 nM (active)	282 nM (active)	316 nM (active)	316 nM (active)	–	–	–	–	–	–	–	–	–	–
CN1CCC(OC(c2ccccc2)c2ccccc2)CC1	inactive	inactive	inactive	–	inactive	inactive	inactive	inactive	inactive	1.79%	-9.68%	7.08 µM (active)	–	–	–	–	–	–
CC(CNC1CCCCC1)OC(=O)c1ccccc1 (centres undefined)	inactive	inactive	inactive	–	inactive	inactive	inactive	inactive	inactive	10.5%	-8.26%	–	-19.5%	–	–	–	–	–
O=C1OC(CN2CCOCC2)CN1/N=C/c1ccc([N+](=O)[O-])o1 (centres undefined)	inactive	inactive	inactive	–	inactive	inactive	inactive	inactive	inactive	-25.2%	2.66%	–	-3.22%	–	–	–	–	–
CCN1/C(=C/C=C/c2sc3ccccc3[n+]2CC)Sc2ccccc21	2510 nM (active)	891 nM (active)	2000 nM (active)	2240 nM (active)	1410 nM (active)	126 nM (active)	891 nM (active)	3160 nM (active)	–	–	–	–	–	–	–	–	–	–
Cc1ccc(O)c([C@H](CCN(C(C)C)C(C)C)c2ccccc2)c1	inactive	inactive	inactive	–	inactive	inactive	inactive	inactive	–	–	–	3.98 µM (active)	–	-18%	-1.49%	–	–	–
Oc1ccccc1C=NCc1ccccc1	inactive	inactive	inactive	–	–	inactive	inactive	inactive	inactive	–	–	–	–	-13.2%	-2.77%	-14.3%	–	–
CCN(CC)CCOC(=O)C1(c2ccccc2)CCCC1	inactive	inactive	inactive	–	inactive	inactive	inactive	inactive	inactive	–	–	–	–	-21.1%	-29.4%	-19.5%	–	–
C=C[C@H]1CN2CC[C@H]1C[C@H]2[C@H](O)c1ccnc2ccc(OC)cc12	inactive	inactive	inactive	–	inactive	inactive	inactive	inactive	inactive	–	–	11.2 µM (active) and 17.8 µM (active)	–	-17.2% and -20.5%	-25.6% and -17.6%	–	–	–
CCOC(=O)C(C#N)=C(c1ccccc1)c1ccccc1	inactive	inactive	inactive	–	inactive	inactive	inactive	inactive	inactive	–	–	11.2 µM (active)	–	-12.8%	–	-4.23%	–	–
CN(C)CCC[C@@]1(c2ccc(F)cc2)OCc2cc(C#N)ccc21	inactive	inactive	inactive	–	inactive	inactive	inactive	inactive	inactive	–	–	–	–	11.5%	2.89%	-13.7%	-29.3%	–
CCN(CC)CCOC(=O)C(Cc1cccc2ccccc12)CC1CCCO1 (centres undefined)	inactive	inactive	inactive	–	inactive	–	inactive	inactive	inactive	6.25%	-13.3%	11.2 µM (active)	-13.7%	–	–	–	–	–
CC(C)(Cc1c[nH]c2ccccc12)NCC(O)COc1ccccc1C#N (centres undefined)	inactive	inactive	inactive	–	inactive	–	inactive	inactive	inactive	–	–	–	–	–	–	–	–	–
O=C(Nc1ccccc1)OCC(CN1CCCCC1)OC(=O)Nc1ccccc1 (centres undefined)	inactive	inactive	–	–	inactive	–	inactive	inactive	inactive	-1.96%	–	11.2 µM (active)	–	–	–	–	–	10 µM (active)
COc1cc(N)c(Cl)cc1C(=O)NC1CCN(Cc2ccccc2)CC1	inactive	inactive	–	–	inactive	inactive	inactive	inactive	inactive	12.2%	-4.38%	11.2 µM (active)	-20.9%	–	–	–	–	–
CCOc1ccc(NC(C)=O)cc1	inactive	inactive	inactive	–	inactive	inactive	inactive	inactive	inactive	–	–	–	–	4.81%	-1.2%	-8.88%	-27%	–

Structure (SMILES)	Potency (Es-2)	Potency (HeLa)	Potency (Hek293T)	Potency (OV90)	Potency (PA-1)	Potency (SKOV3)	Potency (Tov-21-G)	Potency (Tov112D)	Potency (JEG-3)	activity, negative = cell killing [1, 2]	activity, negative = cell killing [1, 3]	Potency ([1]; tumour line A)	activity, negative = cell killing [1, 4]	activity, negative = cell killing [1, 5]	activity, negative = cell killing [1, 6]	activity, negative = cell killing [1, 7]	activity, negative = cell killing [1, 8]	Potency ([1]; tumour line D)
CCN(CC)CCOc1ccccc1C(=O)CCc1ccccc1	inactive	inactive	inactive	–	inactive	inactive	inactive	inactive	inactive	–	–	–	–	–	–	–	–	–
CN1CCN(C2=Nc3cc(F)ccc3Cc3ccccc32)CC1	inactive	inactive	inactive	–	inactive	inactive	inactive	inactive	inactive	–	–	–	–	–	–	–	–	–
CCOC(=O)c1c(N)sc2c1CCN(Cc1ccccc1)C2	inactive	inactive	inactive	–	–	inactive	inactive	inactive	inactive	–	–	11.2 µM (active)	–	–	-15.7%	–	–	–
Cc1nc(-c2ccc(Cl)cc2)oc1COC(C)(C)C(=O)O	inactive	inactive	inactive	–	inactive	inactive	inactive	inactive	inactive	–	–	–	–	-18.8%	-9.1%	-2.81%	–	–
C#C[C@]1(O)CC[C@H]2[C@@H]3CCC4=Cc5oncc5C[C@]4(C)[C@H]3CC[C@@]21C	inactive	794 nM (active)	–	inactive	10000 nM (active)	–	inactive	inactive	inactive	–	–	–	–	-5.62%	-28.8%	-8.01%	-25.3%	–
CCCCc1cc2ccccc2c(OCCN(C)C)n1	inactive	inactive	inactive	–	inactive	–	inactive	inactive	inactive	-4.36%	-17.4%	–	–	–	–	–	–	–
O=C(Oc1cccc2cccnc12)c1ccccc1	inactive	inactive	inactive	inactive	–	–	inactive	inactive	inactive	–	–	–	–	-24.1%	-9.14%	-26.2%	–	–
CCN(CC)CCNC(=O)c1cc(Br)c(N)cc1OC	inactive	inactive	inactive	–	inactive	inactive	inactive	inactive	inactive	–	–	7.94 µM (active)	–	-11.2%	-28.9%	-11.8%	–	–
CC(=C(CCOC(=O)C(C)C)SSC(CCOC(=O)C(C)C)=C(C)N(C=O)Cc1cnc(C)nc1N)N(C=O)Cc1cnc(C)nc1N	inactive	inactive	–	inactive	inactive	inactive	inactive	inactive	inactive	–	–	–	–	1.68%	-16.1%	3.5%	–	–
O=[N+]([O-])c1ccc(/C=N\O)o1	inactive	inactive	inactive	–	inactive	inactive	inactive	inactive	inactive	–	–	–	–	-7.45%	1.04%	-31.7%	–	–
NS(=O)(=O)c1ccc(Cl)c(S(N)(=O)=O)c1	inactive	inactive	inactive	–	inactive	inactive	inactive	inactive	inactive	–	–	–	–	-6.27%	27.6%	-11.1%	-23.6%	–
O=C(CCCN1CC=C(n2c(=O)[nH]c3ccccc32)CC1)c1ccc(F)cc1	inactive	inactive	inactive	–	–	–	inactive	inactive	inactive	–	–	10 µM (active)	–	-17.1%	-24.6%	-15%	–	–
O=S(=O)(O)c1ccc(O)cc1	inactive	inactive	inactive	–	inactive	inactive	inactive	inactive	inactive	–	–	–	–	-17.6%	-1.85%	-11%	–	–
CCC1Nc2cc(Cl)c(S(N)(=O)=O)cc2S(=O)(=O)N1 (centres undefined)	inactive	inactive	–	inactive	inactive	inactive	inactive	inactive	inactive	–	–	–	–	-19.7%	-1.53%	9.79%	–	–
O=c1[nH]c(=O)n([C@H]2C[C@H](O)[C@@H](CO)O2)cc1F	–	5010 nM (active)	inactive	7940 nM (active)	–	7940 nM (active)	–	1000 nM (active)	–	–	–	0.891 µM (active)	–	–	-17.1%	–	–	–
CC(C)n1c(/C=C/[C@@H](O)C[C@@H](O)CC(=O)O)c(-c2ccc(F)cc2)c2ccccc21	inactive	–	inactive	8910 nM (active)	–	inactive	inactive	–	–	–	–	11.2 µM (active)	–	-35.6%	-19.1%	-90.6%	–	–
